According to PubChem BioAssay (EPA / NIEHS):
Inconclusive results are not listed. The source made the active and inactive calls. The calls were made as follows: active = hit-call score of the fitted dose curve at least 0.9, where 1 is the maximum; inconclusive = response in the unintended direction; inactive = score below 0.9.

The compounds below were run against human Phosphodiesterase 10 (PDE10), PDE10A (gene 10846) (UniProt Q9Y233) (assay: NVS_ENZ_hPDE10: NovaScreen (NVS) Enzymatic Assay for human Phosphodiesterase 10 (PDE10) (AID 2283195)).
Chain of human Phosphodiesterase 10 (PDE10), PDE10A (gene 10846) (Q9Y233 whole entry, looked up): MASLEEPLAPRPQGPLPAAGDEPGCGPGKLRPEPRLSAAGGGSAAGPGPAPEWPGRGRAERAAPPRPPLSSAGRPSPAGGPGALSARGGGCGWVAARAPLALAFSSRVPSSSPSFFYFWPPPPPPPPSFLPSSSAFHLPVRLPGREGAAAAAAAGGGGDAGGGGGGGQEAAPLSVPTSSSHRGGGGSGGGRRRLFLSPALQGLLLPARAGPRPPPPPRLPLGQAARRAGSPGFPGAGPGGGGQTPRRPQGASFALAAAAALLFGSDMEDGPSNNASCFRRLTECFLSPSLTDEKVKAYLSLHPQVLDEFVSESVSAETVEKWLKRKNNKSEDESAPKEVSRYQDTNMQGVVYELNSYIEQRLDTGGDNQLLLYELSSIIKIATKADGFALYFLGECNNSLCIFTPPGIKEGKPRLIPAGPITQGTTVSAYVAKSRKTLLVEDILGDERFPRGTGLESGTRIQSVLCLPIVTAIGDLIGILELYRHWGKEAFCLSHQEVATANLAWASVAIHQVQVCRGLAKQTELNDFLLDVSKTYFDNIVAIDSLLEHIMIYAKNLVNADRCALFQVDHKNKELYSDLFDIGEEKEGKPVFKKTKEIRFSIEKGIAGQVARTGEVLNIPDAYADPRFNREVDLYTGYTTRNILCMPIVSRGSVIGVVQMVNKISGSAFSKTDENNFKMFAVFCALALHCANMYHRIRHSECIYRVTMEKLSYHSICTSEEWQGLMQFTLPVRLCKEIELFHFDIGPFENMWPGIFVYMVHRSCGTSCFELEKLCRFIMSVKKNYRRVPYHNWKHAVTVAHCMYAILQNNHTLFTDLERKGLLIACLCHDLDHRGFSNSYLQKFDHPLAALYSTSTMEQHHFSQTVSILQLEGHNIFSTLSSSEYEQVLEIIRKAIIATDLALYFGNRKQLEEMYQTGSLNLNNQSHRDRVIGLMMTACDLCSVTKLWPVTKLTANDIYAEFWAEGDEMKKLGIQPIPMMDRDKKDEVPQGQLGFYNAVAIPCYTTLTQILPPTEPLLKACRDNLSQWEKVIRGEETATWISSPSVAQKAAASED
How it was run: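 Recombinant human PDE10 with fluorescent substrate, 1 h, product separated by electrophoretic mobility shift. Loss of enzyme activity fitted against DMSO; initial screen 25 uM in duplicate, actives run to 50 uM maximum.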

| Compound | outcome | AC50 |
| --- | --- | --- |
| CC(=O)OC1CCCCC1 | inactive | – |
| C=CC(=O)O[C@H]1C[C@@H]2CC[C@@]1(C)C2(C)C | – | 3.57 µM (active) |
| Cn1cccc1 | – | 5.59 µM (active) |
| O=C1CCCCCCCCCCCN1 | inactive | – |
| [Cl][Sc]([Cl])[Cl] | – | 1.67 µM (active) |
| O=C1CCCCCCCCCCC1 | inactive | – |
| CCCCOCC(C)O (stereo not drawn) | inactive | – |
| CCCCCC1=CCCC1=O | inactive | – |
| CCN(CC)c1cccc(C)c1 | inactive | – |
| CC(=O)OC(C)c1ccccc1 (stereo not drawn) | inactive | – |
| CC1(C)C(=O)N(CO)C(=O)N1CO | – | 46.5 µM (active) |
| CCC1(C)C(=O)N(Cl)C(=O)N1Cl (stereo not drawn) | – | 20.7 µM (active) |
| C=C(C)C1CC=C(C)C(OC(C)=O)C1 (stereo not drawn) | inactive | – |

These compounds were tested against human Phosphoinositide 3-kinase alpha (PI3Ka), PIK3CA (gene 5290) (UniProt P42336) (assay: NVS_ENZ_hPI3Ka: NovaScreen (NVS) Enzymatic Assay for human Phosphoinositide 3-kinase alpha (PI3Ka) (AID 2283196)).
Chain of human Phosphoinositide 3-kinase alpha (PI3Ka), PIK3CA (gene 5290) (P42336 whole entry, looked up): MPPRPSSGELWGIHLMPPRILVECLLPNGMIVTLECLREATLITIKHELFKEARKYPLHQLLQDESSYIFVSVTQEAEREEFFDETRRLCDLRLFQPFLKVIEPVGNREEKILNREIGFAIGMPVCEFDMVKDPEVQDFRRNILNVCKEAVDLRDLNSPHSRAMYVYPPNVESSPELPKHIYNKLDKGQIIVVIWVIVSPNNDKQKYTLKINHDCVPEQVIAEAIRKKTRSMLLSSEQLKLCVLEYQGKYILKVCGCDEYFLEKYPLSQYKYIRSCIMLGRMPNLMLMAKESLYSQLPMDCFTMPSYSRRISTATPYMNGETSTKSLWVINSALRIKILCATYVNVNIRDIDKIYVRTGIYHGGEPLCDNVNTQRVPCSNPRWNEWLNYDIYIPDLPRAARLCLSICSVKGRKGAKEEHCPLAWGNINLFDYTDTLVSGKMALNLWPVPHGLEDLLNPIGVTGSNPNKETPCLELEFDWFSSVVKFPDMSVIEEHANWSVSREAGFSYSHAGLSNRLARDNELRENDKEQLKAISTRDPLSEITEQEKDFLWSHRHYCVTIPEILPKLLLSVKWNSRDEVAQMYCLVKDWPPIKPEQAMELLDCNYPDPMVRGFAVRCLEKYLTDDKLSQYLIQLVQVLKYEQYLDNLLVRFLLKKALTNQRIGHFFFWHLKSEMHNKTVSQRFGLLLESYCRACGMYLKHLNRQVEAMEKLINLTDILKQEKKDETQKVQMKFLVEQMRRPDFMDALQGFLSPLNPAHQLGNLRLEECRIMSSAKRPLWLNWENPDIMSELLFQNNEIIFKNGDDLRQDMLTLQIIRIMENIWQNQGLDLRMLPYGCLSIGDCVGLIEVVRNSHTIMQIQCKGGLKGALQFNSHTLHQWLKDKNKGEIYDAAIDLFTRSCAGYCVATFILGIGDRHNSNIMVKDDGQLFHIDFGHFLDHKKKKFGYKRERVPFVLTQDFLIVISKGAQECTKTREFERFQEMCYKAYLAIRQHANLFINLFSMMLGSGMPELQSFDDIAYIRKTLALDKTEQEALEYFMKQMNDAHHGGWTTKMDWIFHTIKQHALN
How it was run: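 Fluorescence/mobility-shift readout of substrate conversion by recombinant enzyme, 1 h post-dosing. Primary screen in duplicate at 25 uM; actives (e.g. ≥30% inhibition) retested in singleton concentration-response, top concentration 50 uM.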

| Compound | outcome | AC50 |
| --- | --- | --- |
| Oc1ccc(/C=C/c2cc(O)cc(O)c2)cc1 | inactive | – |
| O=C1CCCCCCCCCCC1 | inactive | – |
| C=CC(=O)OCC(C)OCC(C)OCC(C)OC(=O)C=C (stereo not drawn) | inactive | – |
| CC(=O)OC(C)c1ccccc1 (stereo not drawn) | inactive | – |
| C=C(C)C1CC=C(C)C(OC(C)=O)C1 (stereo not drawn) | – | 25 µM (active) |

The compounds below were run against sheep Cyclooxygenase-1 (Cox1), PTGS1 (gene 443551) (UniProt P05979) (assay: NVS_ENZ_oCOX1: NovaScreen (NVS) Enzymatic Assay for sheep Cyclooxygenase-1 (Cox1) (AID 2283239);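 also: actives reduce cyclooxygenase activity so potencies are for inhibitors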).
Chain of sheep Cyclooxygenase-1 (Cox1), PTGS1 (gene 443551) (P05979 whole entry, looked up): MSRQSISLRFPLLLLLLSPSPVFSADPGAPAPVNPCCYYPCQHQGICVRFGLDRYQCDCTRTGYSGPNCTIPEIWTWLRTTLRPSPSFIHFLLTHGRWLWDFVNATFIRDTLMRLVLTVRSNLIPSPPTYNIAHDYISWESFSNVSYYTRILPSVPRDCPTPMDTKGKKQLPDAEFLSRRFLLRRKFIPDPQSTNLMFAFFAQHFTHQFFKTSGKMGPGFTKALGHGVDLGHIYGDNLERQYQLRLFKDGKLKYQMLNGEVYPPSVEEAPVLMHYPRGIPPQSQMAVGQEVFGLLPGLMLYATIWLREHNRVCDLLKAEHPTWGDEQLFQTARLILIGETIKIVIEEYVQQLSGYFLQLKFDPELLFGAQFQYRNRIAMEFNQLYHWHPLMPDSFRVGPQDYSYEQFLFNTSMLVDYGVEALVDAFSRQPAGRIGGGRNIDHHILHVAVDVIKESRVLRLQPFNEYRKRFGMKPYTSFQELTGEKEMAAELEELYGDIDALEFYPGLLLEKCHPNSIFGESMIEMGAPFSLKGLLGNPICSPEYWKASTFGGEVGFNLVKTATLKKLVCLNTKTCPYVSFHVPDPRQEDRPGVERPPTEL
How it was run: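 COX1 from ovine seminal vesicles, activity read colorimetrically about 0.66 h after dosing. Primary screen in duplicate at 25 uM; actives retested in concentration series; loss of signal fitted versus DMSO.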

| Compound | outcome | AC50 |
| --- | --- | --- |
| NNS(=O)(=O)c1ccc(Oc2ccc(S(=O)(=O)NN)cc2)cc1 | inactive | – |
| CC1=C(O)C(=O)C(C)O1 (stereo not drawn) | inactive | – |
| Oc1ccc(/C=C/c2cc(O)cc(O)c2)cc1 | – | 7.5 µM (active) |
| Nc1nc(N)nc(-c2ccccc2)n1 | inactive | – |
| Nc1cccc(N)n1 | inactive | – |
| CCCCCC1=CCCC1=O | – | 25 µM (active) |
| CC(=O)OC(C)c1ccccc1 (stereo not drawn) | inactive | – |
| CCCCCCCCCCCC(C)=O | – | 31.9 µM (active) |
| COC(OC)(C(=O)c1ccccc1)c1ccccc1 | inactive | – |
| Oc1c(Cl)cc(Cl)c(Cl)c1Cl | inactive | – |
